Sampled rows, rich in hits. Any-hit rate of the full collection: about 3.7%.
Tau fibril ThT: blocks human tau fibril formation measured by thioflavin T; Potency, µM (highest dose often 57.4 µM), for the others: at the top dose activity, negative = inhibition, hits mostly inhibitors; 270,000 compounds, 2.1% hits; P10636; recombinant tau K18 P301L, heparin-induced fibrillization, ThT fluorescence; note: % is set by controls: 0 for no effect and ±100 for the full control effect; nearly all actives have a fitted effect of over 55% in size
Target sequence (P10636 561-689 P618L limits assumed): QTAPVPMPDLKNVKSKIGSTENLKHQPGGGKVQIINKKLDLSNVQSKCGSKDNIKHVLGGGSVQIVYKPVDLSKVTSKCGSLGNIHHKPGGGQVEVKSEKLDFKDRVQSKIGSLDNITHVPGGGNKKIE
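Aggregation was driven by heparin (20 uM final) acting on recombinant tau […] bearing P301L in 100 mM sodium acetate pH 7; fibrils were detected with Thioflavin T.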
Tau fibril FP: inhibitors of human tau fibril formation; AID 1468; 280,000 compounds, 0.39% hits; Potency, µM (series often up to 57.7 µM), for the others: at the highest dose activity, negative = inhibition, usual class: inhibitors; K18 P301L tau heparin fibrillization, Alexa594 FP, 6 h; P10636; note: % is set by controls: 0 for no effect and ±100 for the full control effect; nearly all actives have a fitted effect of over 55% in size
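Compound effects on tau fibrillization are measured by Alexa 594 fluorescence polarization (ex 555, em 632 nm). K18 P301L tau is used at 15 uM with 0.24 uM labeled tracer, and 20 uM heparin induces aggregation over 6 hr at 37 C.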
HTT aggregate: inhibitors of mutant huntingtin aggregate formation in PC12 cells | Potency, µM (highest dose often 46.1 µM), inactives show at the highest dose activity change, negative = inhibition, actives largely listed as inhibitors | PC12 HttQ103-GFP aggregates, Acumen cytometry, 40 h | AID 1688 | 220,000 compounds, 1.1% hits; note: % is set by controls: 0 for no effect and ±100 for the full control effect; nearly all actives have a fitted effect of over 60% in size
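Inducible Q103 Huntingtin exon 1–GFP PC12 line, 1500 cells/well in phenol red free DMEM with 5% equine and 5% calf serum. Tebufenozide 100 nM induced expression; compounds titrated; aggregates quantified by cytometry.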
Tau fluor cs: counter-screen for tau fibril formation inhibitors; Potency, µM (titrated, usually from 57.7 µM), without a hit: at the top dose activity change, negative = decrease; 280,000 compounds, 0.93% hits; AID 1463; tau K18 P301L Alexa594 fluorescence, heparin fibrillization; note: % is set by controls: 0 for no effect and ±100 for the full control effect; nearly all actives have a fitted effect of over 55% in size
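Human tau K18 P301L (15 uM unlabeled, 0.24 uM Alexa 594-labeled) in 100 mM sodium acetate pH 7 with 20 uM heparin, 6 hr at 37 C. ThT 30 uM added, 1 hr ambient; Alexa 594 FP and total fluorescence read at 555/632 nm.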
HTT ATP protect: Huntington cell model cytoprotection by ATP luminescence. PC12 HTT-Q103 induced, cytoprotection, ATP luminescence, 40 h. Potency, µM (doses to about 56.4 µM), for inactives: cytoprotection (ATP increase), hits mostly activators. 230,000 compounds, 0.14% hits; note: % of control where 0% means no effect; nearly all actives have a fitted effect of over 45% in size
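Huntington model: PC12 line, ecdysone-inducible HTTQ103 exon1–GFP, tebufenozide 100 nM. Test articles in a dose series. Endpoint luminescence from cellular ATP.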
* marks the source's active call; other numbers are inactive results; ? = inconclusive; . = no result given; [ ] = dose if it differs, or a comment. Calls come from the whole dose curve; as a rule, active = well fitted curve in the direction sought with a large enough effect; inconclusive = small, poorly fitted or top-dose-only effect, or another doubt; inactive = no such curve, though single readings can be large; an effect the other way counts as inactive or inconclusive. Potency is the fitted concentration of half-maximal effect.

SMILES	Tau fibril ThT	Tau fibril FP	HTT aggregate	Tau fluor cs	HTT ATP protect
O=C(NC(=S)NNC(=O)c1ccccc1O)c1ccco1	?	5%	?	-15%	14%[10 µM]
Oc1ccc2c(c1)OCO2	.	.	.	.	-5%
O=C(CSC1=NCCN1)Nc1ccccc1	.	.	.	.	-8%[10 µM]
COc1ccc(C(=O)Nc2nnc(S(=O)(=O)N3CCCCCC3)s2)cc1OC	?	-6%	.	-25%	.
Cc1nc2ccccc2cc1OCc1ccccc1	-12%	3%	13µM*	-7%	-23%
O=[N+]([O-])c1cc(CN2CCN(c3cccc(C(F)(F)F)c3)CC2)c2cccnc2c1O	16µM*	1%	8.9µM*	-16%	-138%
O=c1c(N2CCN(c3cccc(C(F)(F)F)c3)CC2)csc2ccc(Cl)cc12	16µM*	4%	.	-19%	.
CCCCCCN1C=CC(=C2C(=O)c3ccccc3C2=O)C=C1	8%	7%	24%[9.22 µM]	2%	-80%[10 µM]
NC1=N[C@H](c2ccc(Cl)cc2)N(c2ccc(S(N)(=O)=O)cc2)C(N)=N1	.	.	.	.	11%[10 µM]
O=C(CSc1nc(-c2ccccc2)[nH]c1-c1ccccc1)Nc1ccc2c(c1)OCO2	?	2%	.	7.1µM*[quencher]	.
COc1ccc(-c2nc(C)c(CCNC(=O)C(=O)Nc3ccccc3OC)s2)cc1	?	-16%	.	-14%	.
Cc1ccc(C)c(NC(=O)CSc2cn(CC(=O)N3CCCC3)c3ccccc23)c1	-1%	2%	.	-1%	.
Cc1ccc(CCNC(=O)CCSCc2ccccc2F)cc1	-16%	11%	.	-18%	.
N#Cc1cc2c(nc1SCC(=O)O)CCCCC2	-3%	7%	-18%[9.22 µM]	5%	1%[10 µM]
CCOC(=O)N1CC=C2C(C#N)=C(N)C(C#N)(C#N)[C@H](c3ccc(OC(C)C)c(OCC)c3)[C@H]2C1	?	?	-2%	-18%	-13%
O=[N+]([O-])c1c(NCCCO)cc(Sc2nc3ccccc3s2)c2nonc12	2.2µM*	-21%	6.3µM*	?	-132%
O=C(Nc1ccc(N2CCN(C(=O)c3ccc(Cl)cc3)CC2)cc1)c1ccc2c(c1)OCCO2	?	12%	?	?	17%[10 µM]
CC(C)(C)OC(=O)N1CCC(c2nnc(SCc3cccc(Cl)c3)o2)CC1	-22%	4%	.	-14%	.
CC(C)c1ccc2nc3sc(C(=O)N4CCc5ccccc5C4)c(N)c3cc2c1	13µM*	8%	-4%	?	-18%
CC(C(=O)O)N1C(=O)/C(=C/c2cccn2C)SC1=S (stereo unspecified)	18µM*	0%	2%	-8%	16%[10 µM]
CCc1ccc(C(=O)COC(=O)c2cc([N+](=O)[O-])ccc2NCCO)cc1	-17%	-7%	-12%	?	17%[0.074 µM]
COc1ccc(NC(=O)c2ccc(CNS(=O)(=O)c3ccc4c(c3)C(C)(C)C(=O)N4C)cc2)cc1	-11%	-1%	.	-20%	.
CCCNC(=O)Nc1ccc(F)c(Cl)c1	0%	-2%	-9%	-2%	-20%
COc1cccc(/C=N/Nc2ncnc3scc(-c4ccccc4)c23)c1O	-2%	?	8.9µM*	?	.
CCCCN1C2=C(C(=O)CC(C)(C)C2)C(c2ccccc2)C2=C1c1ccccc1C2=O (stereo unspecified)	14µM*	?	-19%	-24%	-20%
SMILES	Tau fibril ThT	Tau fibril FP	HTT aggregate	Tau fluor cs	HTT ATP protect
Cc1ccc(C2NS(=O)(=O)N=C2N)cc1 (stereo unspecified)	-6%	-4%	4%	-5%	8%
COc1ccc(-c2n[nH]c(C)c2-c2ccc(Cl)cc2)c(O)c1	?	-10%	-12%	20µM*[quencher]	-12%
NS(=O)(=O)c1ccc(N=Nc2c[nH]c(=O)c(O)c2)cc1	2.5µM*	?	-6%[9.22 µM]	?	12%[10 µM]
COc1ccc(N(CC(C)C)S(=O)(=O)c2nnc(NC(=O)c3cccs3)s2)cc1	-11%	-5%	.	-22%	.
COc1ccccc1NC(=O)Cn1c(O)c(N=NC(=O)c2ccccc2O)c2ccccc21	?	-12%	-6%	-29%	-82%
c1ccc(CN=C2NN=C(c3cc4ccccc4o3)CS2)cc1	?	-3%	7%	-18%	9%[0.074 µM]
C=C(CC(=O)O)C(=O)O (tested in a mixture with another compound)	.	.	.	.	-13%[10 µM]
N#C/C(=C\c1ccc(-c2cccc(Cl)c2)o1)C(=O)Nc1cccc2cccnc12	2.5µM*	8%	24%	-17%	15%[10 µM]
Cc1ccc(C(=O)NNC(=S)Nc2cccc(Cl)c2Cl)cc1[N+](=O)[O-]	25µM*	7%	19%	?	-10%
Cc1ccc(C(=O)Nc2ccc(N3CCCC3)cc2)c(C)c1	14µM*	2%	5%[9.22 µM]	-26%	-25%[10 µM]
O=C1C2N=NN(CC(=O)N3N=C(c4ccccc4)CC3c3ccc([N+](=O)[O-])cc3)C2C(=O)N1c1ccccc1 (stereo unspecified)	-6%	0%	1%[9.22 µM]	-4%	-38%
Cc1ccc(-c2csc(=Nc3cccnc3)n2CCCn2ccnc2)cc1C	-13%	3%	3.5µM*	2%	-9%[10 µM]
O=[N+]([O-])c1ccc(-c2cnc(SCc3ccccc3Cl)[nH]2)cc1	14µM*	-4%	?	16µM*[quencher]	-37%
CCOC(=O)N/N=C/c1cn(CCCOc2ccc(C)cc2)c2ccccc12	?	11%	-2%	?	.
COc1cccc(-c2nc(SCC(=O)NC3CCCC3)c(-c3ccccc3)[nH]2)c1	-15%	?	.	25µM*[quencher]	.
CCOC(=O)SC1=N/C(=C\c2ccc(N(C)C)cc2)C(=O)S1	4.5µM*	1%	3%	-21%	-29%[0.074 µM]
CCCCCCCN	.	.	.	.	-15%
COc1ccc(S(=O)(=O)N2CCC(c3cc(-c4cccc5ccccc45)n[nH]3)CC2)cc1	1%	-9%	?	-10%	-54%
Cc1cc(C)nc(SCC(=O)N/N=C/c2cc(C)n(-c3ccccc3C)c2C)n1	?	6%	?	-21%	.
O=C(Nc1nc(-c2ccccn2)cs1)c1ccc(Cl)s1	?	?	0.89µM*	?	-95%[10 µM]
CCN1CCN(c2cc(N3CCc4ccccc4C3)c(F)cc2[N+](=O)[O-])CC1	14µM*	6%	8%	-22%	-24%[10 µM]
O=C1N=C(N2CCOCC2)S/C1=C\c1ccccc1OS(=O)(=O)c1ccccc1	2%	6%	8%[9.22 µM]	-1%	-5%[10 µM]
CC(=O)Nc1ccc(N=NN2CCOCC2)cc1	10µM*	-11%	0%	-27%	-10%
O=C(Nc1ccc(-c2csc(Nc3ccc(Cl)cc3)n2)cc1)c1cccc(C(F)(F)F)c1	?	4%	-33%[9.22 µM]	4µM*[quencher]	-2%[10 µM]
COc1ccc(NC(=O)c2c(NCc3ccc(N(C)C)cc3)sc3c2CCC3)cc1	16µM*	-13%	.	?	.
O=C(N/N=C/C=C\c1ccccc1[N+](=O)[O-])c1ccncc1	-9%	9%	1%	-2%	-7%

From PubChem
